Experiment [1] deals with Thyrotropin receptor (Homo sapiens) (UniProt P16473). Put plainly: qHTS assay to identify small molecule agonists of the thyroid stimulating hormone receptor (TSHR) signaling pathway (AID 1224843; calls by dose curve; further: nearly all actives have a fitted effect of over 45% in size). A digest of the protocol: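 Agonist-mode screen: TSHR HEK293 cells received test chemicals for half an hour at room temperature, then HTRF cAMP detection reagents for one hour prior to fluorescence measurement. Each chemical ran as a 15-concentration series, triplicated.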
(In general: Quantitative high-throughput screening tests each substance at several concentrations.)

Experiment [2] can be described thus: qHTS assay to identify small molecule agonists of the hypoxia (HIF-1) signaling pathway - cell viability counter screen (AID 1224844; calls by dose curve; further: nearly all actives have a fitted effect of over 50% in size). The method in brief:
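Same wells as the HIF-1 reporter screen; ME-180 cells carrying HRE-bla, 17 hr treatment at 37C; CellTiter-Glo luminescence read after 30 min at room temperature.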

Experiment [3] is described as follows: qHTS assay to identify small molecule agonists of H2AX (AID 1224845; active means well fitted activation curve with a large enough effect in the signal ratio in the repeat runs, not every such curve was filed as active; the % refers to the signal ratio). The method in brief: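 Wild-type CHO-K1 cells, plated overnight, exposed 3hr at 37C to 15 concentrations (0.76% DMSO final). Lysed, then HTRF anti-pH2AX (S139) cryptate and anti-H2AX-d2 antibodies, 24 hr room temperature; 665/620 nm emission read.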
Experiment [4] is described as follows: qHTS assay to identify small molecule agonists of the hypoxia (HIF-1) signaling pathway (AID 1224846; active means well fitted activation curve with a large enough effect in the signal ratio in the repeat runs, not every such curve was filed as active; the % refers to the signal ratio). The method in brief: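 In ME-180 cells bearing an HRE-bla construct, 17 h treatment with DMSO-dissolved compounds at 37C was followed by CCF4-AM loading to quantify reporter induction.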
The nature of experiment [5]: qHTS assay to identify small molecule agonists of H2AX - cell viability counter screen (AID 1224847; calls by dose curve; further: top concentration of the series differs between compounds; nearly all actives have a fitted effect of over 30% in size). A digest of the protocol: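 CHO-K1 cells plated overnight at 37C, then exposed 3 h at 37C to compounds at 15 concentrations (0.76% DMSO final). Viability by CellTiter-Glo luminescence after 30 min at room temperature.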
The nature of experiment [6]: qHTS assay to identify small molecule antagonists of the estrogen related receptor (ERR) signaling pathway from Tox21 library (AID 1224848). Further: nearly all actives have a fitted effect of over 50% in size. Further: potency means the concentration at half of the fitted maximal effect. The method in brief:
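Quantitative high-throughput format: ERR reporter cells (2,000/well) pre-incubated 6 h, treated 18 h at 37 C with compounds in DMSO alongside positive and negative controls, then read by ONE-Glo luminescence.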

Experiment [7] can be described thus: qHTS assay to identify small molecule agonists of the estrogen related receptor (ERR) signaling pathway from Tox21 library (AID 1224849; calls by dose curve; further: nearly all actives have a fitted effect of over 15% in size). The note with it: ERR reporter cell line, ONE-Glo luciferase, 18 h; at 92.4 µM (top of the series) unless noted. A digest of the protocol: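 Reporter cells (ERR, NTP source) treated with Tox21 10K compounds 18 h, 37 C. Readout: ONE-Glo luminescence, 30 min RT.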

Experiment [8] can be described thus: qHTS RealTime-Glo MT Cell Viability Assay in HepG2 cells - 24 hour (AID 1224867). Further: nearly all actives have a fitted effect of over 50% in size. The method in brief: (§1)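 HepG2 cells (600/well) were dispensed with RealTime-Glo reagents, incubated 5 h at 37 °C, then treated with compounds in DMSO for up to 40 h. Nonlytic NanoLuc luminescence reflecting viable cells was read at each stated time point.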
The nature of experiment [9]: qHTS RealTime-Glo MT Cell Viability Assay in HEK293 cells - 32 hour (AID 1224868). Further: top concentration of the series differs between compounds; nearly all actives have a fitted effect of over 50% in size. A digest of the protocol:
(§2)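 HEK293 cells seeded with NanoLuc/prosubstrate reagent, rested 5 h at 37 C, then dosed and kept at 37 C up to 40 h. Nonlytic real-time luminescence from viable cells read at 0, 8, 16, 24, 32 and 40 h.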

Experiment [10] can be described thus: A CellTox Green Cytotoxicity Assay to monitor cytotoxicity in HEK293 cells - 0 hour (AID 1224869). Further: nearly all actives have a fitted effect of over 50% in size. The method in brief:
(§3)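 Homogeneous no-lysis format: HEK293 cell suspension mixed with CellTox Green reagent, seeded, incubated 5 h at 37 C/5% CO2, then dosed by pintool with compound in DMSO.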

The nature of experiment [11]: qHTS RealTime-Glo MT Cell Viability Assay in HepG2 cells - 40 hour (AID 1224870). Further: nearly all actives have a fitted effect of over 50% in size. The method in brief: (§4)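 HepG2 cells (600/well) mixed with RealTime-Glo MT reagent, settled 5 h at 37 C/5% CO2 before compound addition. Nonlytic NanoLuc luminescence from viable-cell prosubstrate reduction read repeatedly during 40 h treatment at 37 C.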
Experiment [12] can be described thus: qHTS RealTime-Glo MT Cell Viability Assay in HEK293 cells - 16 hour (AID 1224872). The method in brief: as §2
A short description of experiment [13]: qHTS RealTime-Glo MT Cell Viability Assay in HepG2 cells - 8 hour (AID 1224873). Further: nearly all actives have a fitted effect of over 55% in size. The method in brief: as §4
Experiment [14] can be described thus: qHTS RealTime-Glo MT Cell Viability Assay in HEK293 cells - 40 hour (AID 1224874). Further: nearly all actives have a fitted effect of over 50% in size. The note with it: RealTime-Glo luminescence; max response: active compounds read low. The method in brief:
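Measured as luminescence from the same continuously cultured HEK293 wells at successive time points (0, 8, 16, 24, 32, 40 h) after compound addition. Reagent present from seeding; dosing at 5 h; incubation 37 C.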

Experiment [15] can be described thus: A CellTox Green Cytotoxicity Assay to monitor cytotoxicity in HEK293 cells - 24 hour (AID 1224875). Further: nearly all actives have a fitted effect of over 45% in size. The method in brief:
as §3

The nature of experiment [16]: A CellTox Green Cytotoxicity Assay to monitor cytotoxicity in HepG2 cells - 16 hour (AID 1224876). Further: nearly all actives have a fitted effect of over 45% in size. The method in brief:
(§5)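 Fluorescent DNA-binding dye, 600 HepG2 cells/well, 5 h preincubation then compound in DMSO; same plates read at 0–40 h, 37 C.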

A short description of experiment [17]: A CellTox Green Cytotoxicity Assay to monitor cytotoxicity in HepG2 cells - 24 hour (AID 1224878). Further: nearly all actives have a fitted effect of over 45% in size. A digest of the protocol:
as §5

Experiment [18] can be described thus: A CellTox Green Cytotoxicity Assay to monitor cytotoxicity in HepG2 cells - 40 hour (AID 1224879). Further: nearly all actives have a fitted effect of over 40% in size. The method in brief:
as §5

Experiment [19] in a line: A CellTox Green Cytotoxicity Assay to monitor cytotoxicity in HEK293 cells - 40 hour (AID 1224871). Further: nearly all actives have a fitted effect of over 45% in size. A digest of the protocol:
as §3

A short description of experiment [20]: qHTS RealTime-Glo MT Cell Viability Assay in HepG2 cells - 32 hour (AID 1224877). Further: nearly all actives have a fitted effect of over 55% in size. A digest of the protocol: as §1

Values without a mark were called inactive. Results filed as inconclusive are left out. The source made the active and inactive calls. Unless noted, the call rests on the fitted dose curve; in most records, active means well fitted curve in the direction sought with a large enough effect in the repeat runs; inconclusive means weak or mixed curves; inactive means no such curve, though single readings can be large; an effect the other way counts as inactive or inconclusive.

The values below come from PubChem BioAssay (Tox21).
On the % scale 0 is the no-effect control and ±100 the full control effect.

Chain of Thyrotropin receptor (Homo sapiens) (P16473 whole entry, looked up): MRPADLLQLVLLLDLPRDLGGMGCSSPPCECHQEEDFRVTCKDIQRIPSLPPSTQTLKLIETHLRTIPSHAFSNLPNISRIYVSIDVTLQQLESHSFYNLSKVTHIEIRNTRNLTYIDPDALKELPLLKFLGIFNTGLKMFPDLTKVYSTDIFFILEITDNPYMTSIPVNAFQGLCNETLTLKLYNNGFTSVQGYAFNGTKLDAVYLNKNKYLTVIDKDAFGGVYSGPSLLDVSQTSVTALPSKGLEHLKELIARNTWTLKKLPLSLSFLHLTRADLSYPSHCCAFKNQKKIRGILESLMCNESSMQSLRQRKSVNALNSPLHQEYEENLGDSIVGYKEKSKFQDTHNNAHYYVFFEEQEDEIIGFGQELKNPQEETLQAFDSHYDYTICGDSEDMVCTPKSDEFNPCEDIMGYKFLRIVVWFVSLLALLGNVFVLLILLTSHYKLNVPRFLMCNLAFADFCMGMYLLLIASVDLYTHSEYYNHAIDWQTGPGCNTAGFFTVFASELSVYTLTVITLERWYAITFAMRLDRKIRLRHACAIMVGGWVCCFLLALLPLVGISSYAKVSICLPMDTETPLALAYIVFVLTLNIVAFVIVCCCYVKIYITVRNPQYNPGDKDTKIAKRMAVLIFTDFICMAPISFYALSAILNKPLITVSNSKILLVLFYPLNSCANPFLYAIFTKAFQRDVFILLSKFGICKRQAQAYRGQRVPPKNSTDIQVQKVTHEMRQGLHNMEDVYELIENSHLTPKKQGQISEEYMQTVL

`COC(=O)CCc1ccc(OCC(O)CNC(C)C)cc1` (stereo not drawn): the Potency entry in [1], in experiment [5], in experiment [6], in experiment [9], in experiment [12] and in experiment [18] was “inactive” in each case. In addition, the compound was classed as inactive in experiment [2], in [3], in [4], in [8], in experiment [10] and in experiment [11]. The compound was called inactive in experiment [13], in experiment [15], in experiment [16] and in [17]. Also, the activity change, positive = activation in experiment [7] is 8.83% [at 42.5 µM]. For the same compound, the max response in experiment [14] was 5.47%.

Turning to `C=C(C)C(=O)OCCOP(=O)(O)OCCOC(=O)C(=C)C`, the Potency result in experiment [1], in experiment [5], in [6], in experiment [9], in [19] and in experiment [12] was “inactive” throughout. The Potency result in experiment [18] was “inactive”. The compound was called inactive in [2], in experiment [3], in [4], in [8], in experiment [10] and in experiment [11]. Also, the compound was classed as inactive in experiment [13], in [15], in experiment [16], in [20] and in [17]. The activity change, positive = activation in experiment [7] was 5.76%. Besides, the max response in [14] is -2.48%.

Consider `CCCCC(CC)COCCO` (stereo not drawn), for which the Potency entry in experiment [1], in experiment [5], in experiment [6], in [9], in experiment [12] and in experiment [18] was “inactive” throughout. The outcome in experiment [2], in [3], in [4], in experiment [8], in experiment [10] and in [11] was inactive. Besides, the call in [13], in experiment [15], in [16], in experiment [20] and in experiment [17] was inactive. In addition, in experiment [7], the activity change, positive = activation was 5.52%. For the same compound, in [14], the max response is -0.338%.

Regarding `Cc1nc2n(c(=O)c1CCN1CCC(c3noc4cc(F)ccc34)CC1)CCC[C@H]2O`, the activation is -7.95% [at 19 µM] in experiment [1] and -0.458% [at 15.8 µM] in [4]. The activity change, negative = cytotoxicity is 1.15% [at 15.8 µM] in [2], -0.277% [at 31.6 µM] in experiment [5] and 1.28% [at 15.8 µM] in experiment [8]. For the same compound, in experiment [3], the activation (H2AX phosphorylation) was -1.87% [at 31.6 µM]. Moreover, the activity, negative = inhibition in [6] was 3.9% [at 19 µM]. Also, in experiment [7], the activity change, positive = activation was 2.19% [at 19 µM]. For the same compound, the values for the cytotoxicity in [10] and in experiment [17] were 0.136% [at 15.8 µM] and 0.861% [at 15.8 µM], respectively. Moreover, the activity change, negative = cytotoxic was 0.984% [at 15.8 µM] in experiment [11] and 0.664% [at 15.8 µM] in [20]. Moreover, the cytotoxicity increase in experiment [19] was 6.76% [at 15.8 µM]; in experiment [16], -0.968% [at 15.8 µM]; in [18], 0.318% [at 15.8 µM]. Moreover, in experiment [13], the viability change, negative = cytotoxic is -0.0945% [at 15.8 µM]. The activity change in [15] is -3.48% [at 15.8 µM].

Turning to `COc1cc(N)ccc1C`, the Potency entry in experiment [1], in [5], in experiment [9], in experiment [12] and in [18] was “inactive” each time. The compound was classed as inactive in [2], in experiment [3], in [4], in [8], in [10] and in experiment [11]. Moreover, the compound was classed as inactive in [13], in experiment [15], in experiment [16], in experiment [20] and in experiment [17]. For the same compound, the Potency in [6] was 27 µM (active). Moreover, in [7], the activity change, positive = activation was -31.2%. Also, the max response in experiment [14] is 8.05%.

With `O=C(CS(=O)Cc1ccco1)NC/C=C\COc1cc(CN2CCCCC2)ccn1` (stereo not drawn), the Potency entry in [1], in experiment [5], in experiment [6], in experiment [9], in experiment [19] and in [12] was “inactive” throughout. Moreover, the Potency result in [18] is “inactive”. In addition, the result in experiment [2], in experiment [3], in [4], in [8], in experiment [10] and in [11] was inactive. The result in [13], in experiment [15], in experiment [16], in experiment [20] and in experiment [17] was inactive. For the same compound, the activity change, positive = activation in [7] is 7.25% [at 42.5 µM]. In experiment [14], the max response was -0.682%.
